In all, about 96,000 compounds went through this assay and about 19,000 (20%) were called active. A selection follows. Values without a mark were called inactive.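 Rule for the calls: active = blocking of liver enzyme CYP2C9 beyond about 50% at 5 µM (limit read from the data); inactive = the rest.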
molecular target: Cytochrome P450 2C9 (Homo sapiens) (UniProt P11712); assay: blockers of cytochrome P450 2C9 activity – biochemical, luminescence, ADME assay, primary screen (AID 777); details: CYP2C9 Supersomes, luciferin-H conversion, at 5 µM, stronger effect = higher value
Sequence (P11712 whole entry, looked up): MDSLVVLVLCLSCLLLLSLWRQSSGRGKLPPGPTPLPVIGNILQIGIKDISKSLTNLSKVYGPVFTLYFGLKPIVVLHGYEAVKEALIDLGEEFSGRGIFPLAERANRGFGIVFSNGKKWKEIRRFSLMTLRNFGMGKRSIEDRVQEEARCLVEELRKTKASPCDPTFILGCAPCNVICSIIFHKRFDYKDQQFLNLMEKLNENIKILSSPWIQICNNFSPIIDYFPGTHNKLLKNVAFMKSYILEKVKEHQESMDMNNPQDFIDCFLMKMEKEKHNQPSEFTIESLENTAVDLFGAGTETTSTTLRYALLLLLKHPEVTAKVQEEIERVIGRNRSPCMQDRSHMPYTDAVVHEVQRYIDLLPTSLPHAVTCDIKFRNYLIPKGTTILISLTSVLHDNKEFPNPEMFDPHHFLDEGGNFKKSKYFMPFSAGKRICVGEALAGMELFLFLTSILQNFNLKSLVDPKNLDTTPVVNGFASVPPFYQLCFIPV

Row | SMILES | inhibition
1 | COc1ccc(-c2nc(CS(=O)CC(=O)N3CCc4ccccc4C3)c(C)o2)cc1 (stereo not drawn) | 40.4%
2 | COc1ccc(CCNC(=O)c2ccc3c(c2)NC(=O)C(N2CCOCC2)S3)cc1OC (stereo not drawn) | 50.1% (active)
3 | CCCn1c(=NC(C)=O)c(C(=O)OCC)cc2c(=O)n3ccccc3nc21 | 17.1%
4 | Cc1cc(-c2ccc(/C=N/n3cnnc3)o2)c([N+](=O)[O-])cc1C | 50.5% (active)
5 | COc1cnc(SCc2ccc(Cl)c(Cl)c2)nc1Cl | 16.5%
6 | CCN(Cc1ccncc1)C(=O)c1cccc(S(=O)(=O)N2CCOCC2)c1 | 94.8% (active)
7 | COc1ccccc1OCc1nc2ccccc2s1 | 51.7% (active)
8 | Cc1nn(C(C)CC(=O)O)c(C)c1C (stereo not drawn) | -4.1%
9 | CN(C)c1cc[n+](Cc2ccccc2)cc1 | 2.2%
10 | Cc1nc(NCc2ccccc2)c(C(N)=O)c2c1COC(C)(C)C2 | 2.7%
11 | COc1cc(OC)c(NC(=O)c2ccc(Br)o2)cc1Cl | 38.8%
12 | Cc1ccc(-c2nc3ccccc3[nH]2)cc1N | 40.6%
13 | Cc1ccc(S(=O)(=O)N2CCC(C(=O)N[C@@H](C)C(=O)NCc3ccccc3)CC2)cc1 | -9.2%
14 | Cc1ccccc1/[N+]([O-])=C/c1ccncc1 | 12.4%
15 | Cc1ccc(C2=CSC3=NS(=O)(=O)CCN23)cc1C | -9.4%
16 | CCSc1nnc(NC(=O)c2ccc(C)cc2)s1 | 38%
17 | Cc1ccsc1C(=O)OCC(=O)c1cc2ccccc2o1 | -30.4%
18 | O=C(O)CCCCc1nc2ccccc2s1 | 2.4%
19 | CCOC(=O)CSc1nnc(-c2cccc(Br)c2)o1 | -12.3%
20 | O=C(Nn1cnc2ccccc2c1=O)c1ccc(F)cc1Cl | -8.6%
21 | COC(=O)c1ccc(NC(=O)CN(c2ccc(C)cc2)S(=O)(=O)c2c(C)n[nH]c2C)cc1 | 91.4% (active)
22 | CCN(CC)C(=O)CSc1nnc(-c2cccc(OC)c2)o1 | -55.9%
23 | COC(=O)CN1C(C)=Nc2ccc(Br)cc2C1c1ccccc1 (stereo not drawn) | -8.5%
24 | Cn1c(=NC(=O)CSCC(=O)N2CCCCC2)sc2ccccc21 | -39.3%
25 | CSc1sc(C)cc1C1C(C#N)=C(N)N(c2cccnc2)C2=C1C(=O)CCC2 (stereo not drawn) | 23%

Row | SMILES | inhibition
26 | CCC1(C)Cc2c(sc3[nH]c(=S)n(Cc4ccccc4)c(=O)c23)CO1 (stereo not drawn) | 34.5%
27 | O/N=C(\c1ccc2c(c1)OCCO2)C1CCCCC1 | 35.2%
28 | CCSc1nnc(-c2cc3c(s2)-c2ccccc2CC3)o1 | -16.8%
29 | Cc1ccc(S(=O)(=O)N/N=C\c2cc3c(cc2[N+](=O)[O-])OCO3)cc1 | -13%
30 | CCC(c1nnnn1Cc1ccccc1)N(Cc1cc2cc(OC)ccc2[nH]c1=O)CC1CCCO1 (stereo not drawn) | 66.2% (active)
31 | Cc1nnc(SCC(=O)N2CCc3ccccc3C2)s1 | 0%
32 | COc1ccc(C(=O)Oc2cc(/C=N/NS(=O)(=O)c3ccc(C)cc3)ccc2OC)cc1 | 29.8%
33 | CCOc1ccccc1Nc1nnc(SCc2ccc(C(=O)OC)o2)s1 | -73.5%
34 | COC(=O)/C(=C\Nc1ccccc1)NC(=O)c1ccc(Cl)cc1Cl | 33.9%
35 | O=C(Cc1ncc(C(F)(F)F)cc1Cl)Nc1cccc(Br)c1 | 24.9%
36 | Cc1c(Nc2nc3ccccc3nc2NS(=O)(=O)c2cccs2)c(=O)n(-c2ccccc2)n1C | 47.6%
37 | O=C(CN(c1ccccc1)S(=O)(=O)c1ccc(Cl)cc1)Nc1ccccc1C(=O)N1CCCC1 | 92.2% (active)
38 | COCCn1nnnc1CN1CCC(NC(=O)Nc2cccc(OC)c2)CC1 | -12.7%
39 | Brc1ccc(/C=N/N2CCN(C3c4ccccc4-c4ccccc43)CC2)s1 | 25.4%
40 | COc1ccc(NC(=O)c2c(C)oc3c2CCCC3)cc1 | 15.4%
41 | Cc1ccc(-c2noc(CSc3nnc(-c4ccncc4)n3-c3ccc(F)cc3)n2)cc1 | 70.7% (active)
42 | CCN(CC)C(=O)CN(c1cccc(OC)c1)S(=O)(=O)c1ccc(C)cc1 | 94% (active)
43 | N#C/C(=C(/O)Cc1cccc2ccccc12)c1nc2ccccc2s1 | 76.6% (active)
44 | CC(=O)c1ccc(OCCN2CCOCC2)cc1 | 9.9%
45 | CSc1ccccc1C(=O)Nc1cccc(C(C)=O)c1 | 27.8%
46 | C=CCNC(=O)c1csc(-c2ccccc2)n1 | 35.2%
47 | CC(C)c1cc(C(N)=O)c(NC(=O)c2cccc(COc3ccc(Br)cc3)c2)s1 | 56.1% (active)
48 | COc1ccccc1-c1nnc(SCC(=O)N2CC(C)CC(C)C2)o1 (stereo not drawn) | -292%
49 | c1cncc(-c2nnc3n2C2(CCCCC2)Cc2ccccc2-3)c1 | 11.2%
50 | COc1ccc(C(=O)NN(C)c2nc(-c3ccccc3)cc(C)c2S(C)(=O)=O)cc1 | 13.3%

Row | SMILES | inhibition
51 | CC1CCC(NS(=O)(=O)c2ccc3c(c2)n(C)c(=O)c(=O)n3C)CC1 (stereo not drawn) | 8.5%
52 | CCC(=O)Nc1ccc(S(=O)(=O)NCC2CCCO2)cc1 (stereo not drawn) | -1.7%
53 | COc1ccc(N(CC(=O)NC2CCCCCCC2)S(=O)(=O)c2c(C)nn(C)c2C)cc1 | 40.5%
54 | COC(=O)c1ccc(Sc2ccc(F)cc2)c(N)c1 | 43.1%
55 | COc1ccc(-c2nnn(CC(=O)N(CCO)C(C(=O)NC3CCCC3)c3ccc(F)cc3)n2)cc1 (stereo not drawn) | -3.9%
56 | Cn1c(COc2ccc(Cl)cc2)nc2ccccc2c1=O | 43.9%
57 | COc1ccc(-c2csc(N3CCN(Cc4ccc5c(c4)OCO5)CC3)n2)cc1 | -14.4%
58 | CCOC(=O)c1cc(NC(=O)c2cccnc2)cc(C(=O)OCC)c1 | 37.8%
59 | CCN(CC(=O)Nc1ccccc1OC)C(=O)Cn1cnc2ccccc2c1=O | 14.4%
60 | CCC(=O)N1CCN=C1SCc1ccc(F)cc1 | 11%
61 | O=C(NC1=NCCS1)c1ccc(Cl)s1 | 3.9%
62 | COc1ccccc1NC(=O)CSc1nc2sc(C)c(C)c2c(=O)n1Cc1ccco1 | 93.8% (active)
63 | Cc1ccc(-c2csc(-c3c[nH]c4ccccc34)n2)cc1 | 9.8%
64 | Cc1nc2ccc(C(=O)O)cc2[nH]1 | 14.9%
65 | O=C(CN1CCN(S(=O)(=O)/C=C/c2ccccc2)CC1)NC(=O)NCc1ccco1 | 40.2%
66 | Cc1noc(C)c1S(=O)(=O)Nc1ccc(C(=O)O)cc1 | 1.8%
67 | Cc1ccc(O)c(CNc2nc3ccccc3n2C)c1 | 21.9%
68 | O=C1Nc2ccccc2C12Nc1ccccc1S2 (stereo not drawn) | 37.5%
69 | COc1ccc(C(=O)N(Cc2ccc(N(C)C)cc2)C2CCS(=O)(=O)C2)cc1 (stereo not drawn) | -2.3%
70 | Cc1ccc(S(=O)(=O)N(C)CC(=O)NC2CCCC2)cc1 | -30.3%
71 | Cc1cccc(NC(=O)CN2C(=O)CNC2=O)c1 | -16.3%
72 | O=C(O)COc1nsnc1N1CCOCC1 | -22.9%
73 | Cc1nn(Cc2ccc(C(=O)N3N=C(C(F)F)CC3(O)C(F)F)cc2)c(C)c1[N+](=O)[O-] (stereo not drawn) | 25.2%
74 | N=c1c2c3c(sc2ncn1CCCN1CCOCC1)CCCCC3 | 6.9%
75 | Cc1ccc(S(=O)(=O)NCc2cn3ccsc3n2)c(C)c1 | 21.3%

Row | SMILES | inhibition
76 | O=C(Cc1cccc2ccccc12)Nc1ccc2oc(-c3ccccc3)nc2c1 | 20.1%
77 | Cc1c(NC(=O)/C=C/C(=O)O)cccc1[N+](=O)[O-] | -2.8%
78 | O=[N+]([O-])c1ccc(C=Nc2ccc(Cl)cc2Cl)s1 | 7.9%
79 | S=c1[nH]nc2c3c4c(sc3ncn12)CCCC4 | 20.5%
80 | Cc1ccc(C)c(N2CCN(C(=O)CCCCn3c(=O)[nH]c4ccccc4c3=O)CC2)c1 | 61.9% (active)
81 | COc1ccc(N2CC(C)Cn3c2nc2c3c(=O)n(Cc3ccccc3F)c(=O)n2C)c(OC)c1 (stereo not drawn) | -4.7%
82 | Cc1ccc(NC(=S)NCCN2CCOCC2)cc1 | -12.4%
83 | CCCCNC(=O)CSc1nc2ccc(NC(=O)CSc3nnc(COc4ccccc4C)n3C)cc2s1 | 75.1% (active)
84 | Cc1ccc2nc(NC(=O)C3CCN(S(=O)(=O)c4ccc5c(c4)oc(=O)n5C)CC3)sc2c1 | -47.7%
85 | Oc1c(C(c2cccs2)N2CCN(c3ccc(F)cc3)CC2)sc2ncnn12 (stereo not drawn) | 79.2% (active)
86 | NC(=O)C1CC=CCC1C(=O)OCC(Cl)=C(Cl)Cl (stereo not drawn) | 2.9%
87 | CC1(C)CC(=O)C(C=NCCN2CCN(C(=S)Nc3cccc(Cl)c3)CC2)=C(O)C1 | 51.8% (active)
88 | CCOC(=O)c1cnc(SC)nc1Sc1ccc(Cl)cc1Cl | 81.5% (active)
89 | CCc1ccc(CNC(=O)CCc2nc(-c3cccs3)no2)cc1 | 70.4% (active)
90 | COc1ccc(Cl)cc1S(=O)(=O)N1CCN(CC(=O)C(C)(C)C)CC1 | -142%
91 | CS(=O)(=O)N(CC(O)Cn1c2ccccc2c2ccccc21)c1cccc2ccccc12 (stereo not drawn) | 99.6% (active)
92 | O=C(Nc1ccc(N2CCN(C(=O)c3ccccc3)CC2)c(Cl)c1)c1cccnc1 | 31.6%
93 | CCOC(=O)CSc1nnc(CNc2nc(-c3ccccc3)cs2)n1C | -2.1%
94 | CCOc1ccccc1C(=O)NCCCn1ccnc1 | 65.1% (active)
95 | CC1(C)CC(=O)c2cc(OCC(=O)NCC3CCCO3)ccc2O1 (stereo not drawn) | 18.5%
96 | O=C(CN1C(=O)NC(Cc2ccccc2)(Cc2ccccc2)C1=O)NCC1CCCCC1 | 55% (active)
97 | Cc1ccc(C(=O)N2CCN(C(=O)N3CCOCC3)CC2)cc1 | 11.5%
98 | COCc1[nH][nH]c(=O)c1C=Nc1ccc(F)cc1F | -10%

— PubChem BioAssay AID777 (Sanford-Burnham Center for Chemical Genomics, 2007)
